# Measured values as given in ChEMBL document CHEMBL3988442, “University of Dundee, Small-Polar-MMV Screening Library” (2021).
# About 1,200 (3.2%) of roughly 38,000 compounds showed an effect of 50% or more. The median lay at about -58%. For the sample, strong results were picked, then their nearest neighbours and some compounds at random.
# Tested on: Plasmodium falciparum
# Test: Calibr Malaria Delayed Death Assay SOP
# Type: functional, organism-based
# Design: scale not given: in the data most compounds retested in dose-response had high values
# Conditions: concentration 4.99e-06 (unit not given; other assays of the set use mol/L)
row,SMILES,Percent Effect [%]
1,CNS(=O)(=O)c1cccc(C(C)NCc2ccsc2)c1 (stereo not given),66.25
2,FC(F)(F)c1cccc(C2(CNCc3ccncc3)CCOCC2)c1,48.98
3,CC1c2ncc(CN3CCN(C)CC3)n2CCN1Cc1ccccn1.O=C(O)C(F)(F)F.O=C(O)C(F)(F)F.O=C(O)C(F)(F)F.O=C(O)C(F)(F)F (stereo not given),-124
4,COCC(=O)NC1CC2(CCN(CCO)CC2)c2ccccc21.O=C(O)C(F)(F)F (stereo not given),-47.31
5,CCCOc1cc(Cl)c(CN2CCNC(C(=O)NC3CC3)C2)cc1OC (stereo not given),74.72
6,COc1ccc(C[C@H]2CN(C(=O)c3ccncc3)CC[C@@H]2OC)cc1.O=C(O)C(F)(F)F,-34.29
7,CN1CCC(N(C)C[C@H]2CC[C@@H](Cc3cccc(CO)c3)O2)CC1,-136
8,CCc1ncnc2c1CCN(S(=O)(=O)CC)CC2,-41.95
9,COc1c(C)cnc(CSc2nnc(NC3CC3)s2)c1C,-80.23
10,COc1ccc(C(C)NCc2cccs2)cc1Cn1cccn1 (stereo not given),28.81
11,COC(=O)CN1Cc2cc3c(cc2NCCC1=O)OCO3,-54.83
12,O=C(C1CCOCC1)N1C[C@H]2CCC[C@@]2(COc2cccnc2)C1.O=C(O)C(F)(F)F,-16.46
13,CCC(=O)N1CCc2onc(CNS(C)(=O)=O)c2C1,-110.9
14,Cc1c[nH]c(CN(C)C(=O)C(C)(C)NC(=O)c2cccs2)n1,-87.6
15,CCC1CN(C(=O)c2ccc(O)c(C)c2)CCN1C(C)C (stereo not given),-125.9
16,COc1ncccc1CN1C[C@@H]2COC[C@]2(COc2ccccn2)C1.O=C(O)C(F)(F)F.O=C(O)C(F)(F)F.O=C(O)C(F)(F)F,-20.51
17,CC(NCCn1cccn1)c1cc(F)ccc1F (stereo not given),0.142
18,COCCC(=O)N(Cc1ccccn1)Cc1ccccc1C,-111.9
19,CCN1CC(CN2CCOCC2)Oc2ncccc2C1=O (stereo not given),-121.7
20,COC[C@H](C)Nc1cc(C)c2ccc(SC)cc2n1,74.39
21,Cc1nccn1-c1ccc(C(C)NCc2ncc[nH]2)cc1 (stereo not given),-35.75
22,c1cc(-c2cnccn2)cc(-c2ccn(CCN3CCCCC3)n2)c1,41.47
23,CC(=O)N1CCC2(CC1)c1ncc(-c3ccc(F)cc3)n1CCN2C,-51.39
24,CSCc1cc(F)ccc1CNC(=O)N1CCC[C@@H]1CO,-21.18

row,SMILES,Percent Effect [%]
1,O=C1NC(c2ccccc2)=N[C@@]12CC[C@@H]1CN(Cc3ccoc3)C[C@@H]12,57.5
2,CC(=O)N1CCN2C[C@H](CO)[C@@H](c3ccccc3)[C@H]2C1,-67.98
3,COCCN1Cc2ccccc2C2(CCN(C(=O)c3ccno3)CC2)C1,-21.64
4,CN(CCCO)C(=O)c1cc(COc2ccc3c(c2)CCCC3)on1,-142.4
5,Cc1cnc(N2C[C@H]3CCN(CC4CC4)C[C@H]3C2)nc1.O=C(O)C(F)(F)F,63.65
6,CCn1ccnc1CN1CCCC(CO)(Cc2cccc(Cl)c2)C1 (stereo not given),76.24
7,Cc1nn(C)c(Cl)c1CN1CCN(c2nccs2)C(C)C1 (stereo not given),-15.39
8,CN1CCCCCC1C(=O)N1CCCN(c2ccccc2)CC1 (stereo not given),60.61
9,COc1cc(CNC(C)Cn2ccnc2)cc2c1OCO2.Cl (stereo not given),-50.32
10,Cc1nc[nH]c1CN1CCN(C(=O)C2CC2)[C@H]2CS(=O)(=O)C[C@H]21,-108.2
11,CC(C)NC1CC2(CCNCC2)c2cc(F)ccc21.Cl.Cl (stereo not given),6.754
12,O=C(NCC(=O)N1CCCC1Cc1cccc(F)c1)C1CCCC1 (stereo not given),-29.53
13,CCOc1cccc(CNC(C)c2ccc(-n3ccnc3)cc2)c1O (stereo not given),74.87
14,O=C(O)c1cc(/C=C/c2ccccc2)ncn1,-169
15,C[C@]1(O)CN(Cc2ccc(C(=O)O)cc2)CC[C@@H]1Oc1cccc(F)c1,-93.08
16,CCOCCN1CCN(C(C)C(=O)Nc2ccnn2C(C)C)CC1 (stereo not given),-116
17,CNC(=O)CS(=O)(=O)C1CCN(S(=O)(=O)c2ccccc2Cl)CC1,-120
18,CCC(CO)NC(=O)NCc1cc(C#N)ccc1F (stereo not given),-31.58
19,COCCN(C/C=C/c1ccccc1)Cc1ccccn1,20.8
20,Cn1ccnc1CN1CCCN(C(=O)c2ccc3cc[nH]c3c2)CC1,-18.34
21,COCC(=O)N1CCc2ccccc2C12CCNCC2.Cl,-57.82
22,Cc1c(-c2ccccc2)nc2c(c(C)c(C)n2CCN(C)C)c1N,79.27
23,COc1ccc2ccccc2c1CNCC1CCS(=O)(=O)C1.Cl (stereo not given),66.1
24,Cc1ccc(F)cc1CC(=O)N1CC[C@@]2(O)CCNC[C@H]2C1,-30.21

row,SMILES,Percent Effect [%]
1,Cc1ccc(C(CNCc2cccnc2)N2CCOCC2)s1 (stereo not given),-2.804
2,CN(C)S(=O)(=O)N1CCOCC1CC(=O)NCCOc1ccccc1 (stereo not given),-2.235
3,COc1ccc(CN2CCC(C(N)=O)C2)c(Br)c1OC (stereo not given),-101
4,COc1ccc(C)cc1NC(=O)Nc1cnc(N2CCCC2)nc1,-31.15
5,COC(=O)c1ccc2c(-c3ccnc(N[C@@H](C)CO)n3)c[nH]c2c1,-32.75
6,Cc1cccc(CN2CC3(CCN(Cc4ccco4)CC3)OCC2=O)n1.O=C(O)C(F)(F)F.O=C(O)C(F)(F)F,-46.8
7,CNC(=O)c1cc2c(nc1N(C)C)CCN(c1ncccn1)CC2.O=C(O)C(F)(F)F,-20.28
8,COCCN(C(=O)c1c[nH]c2ncccc12)C1CCCC1,-27.67
9,CCOC(=O)NC1CCCN(Cc2ccc(-n3cncn3)c(C)c2)C1 (stereo not given),-7.286
10,CN1CCN(c2ccc(NC(=O)c3ccccn3)c(C(F)(F)F)c2)CC1,-41.85
11,CC(C)N(C)[C@@H]1CCN(Cc2ccoc2)[C@H]1Cc1ccccc1,9.124
12,COCCCNC(=O)N1CCC(CNC(=O)c2cnn(C)c2)CC1,-42.86
13,COCC1c2c(cnn2C)CCN1C(=O)c1cscn1.O=C(O)C(F)(F)F (stereo not given),-119.3
14,Cc1c(C(=O)NC2=NCCS2)cnn1-c1ccc(Cl)cc1,-71.42
15,COc1ccc(CNC(=O)C2=NN(c3ccc(C)cc3)C(=O)CN2)cc1,74.74
16,Cc1ccc(CN(C)C(=O)CN2CCc3ccccc3C2)o1,-48.11
17,CNC(=O)CS(=O)(=O)NC1CCC(C)CC1 (stereo not given),0.5939
18,O=C(NCCc1cccc(F)c1)c1nc2c(s1)CCCN2C(=O)C1CC1,-105
19,O=C(O)C(F)(F)F.c1cnc(N2CCCC3(CCN(CC4CCOC4)CC3)C2)nc1 (stereo not given),55.15
20,CCc1cc(N2CCC(Nc3ccc(Cl)cn3)CC2)ncn1,-58.54
21,COc1cccc(N2C(=O)CC3(CCCNC3)C2=O)c1.Cl (stereo not given),-161.5
22,Cc1cc(C(=O)N2CCC3(C2)CN(c2ccsc2)C(=O)CN3C)[nH]n1.O=C(O)C(F)(F)F (stereo not given),-16.33
